Results reported in PubChem BioAssay (NCATS).
Inconclusive results are not listed. Activity calls are given as the source filed them. Calls follow the shape of the dose curve; as a rule, active = well fitted curve in the direction sought with a large enough effect; inconclusive = small, poorly fitted or top-dose-only effect, or another doubt; inactive = no such curve, though single readings can be large; an effect the other way counts as inactive or inconclusive.

How the values were obtained:
[1] = Cellular Toxicity (caspase-3) Mesangial (AID 660); conditions: mesangial cells, normalized: DMSO 0%, 100 µM tamoxifen 100%; at 91.7 µM (top of the series);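 also: combined caspase 3 and 7 activity read by Caspase-Glo luminescence; cells exposed to compound for 16 h before the caspase read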
Procedure, shortened: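 Human renal glomerular mesangial cells, 1000/well, 5 h at 37 C before 16 h compound treatment. Caspase-Glo 3/7 luminescence after 20 min; normalized to DMSO and 100 uM tamoxifen, AC50 from Hill fit.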

[2] = Cellular Toxicity (caspase-3) SK-N-SH (AID 661);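 also: 0% = DMSO basal and 100% = 10 µM staurosporine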
Procedure, shortened: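 Human SK-N-SH neuroblastoma cells, 1500/well, were exposed to compounds for 16 hours at 37 °C. Caspase-Glo 3/7 luminescence was normalized to DMSO (basal) and 10 uM staurosporine (100%), and AC50 came from a Hill fit.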

[3] = Cellular Toxicity (caspase-3) H-4-II-E (AID 663); conditions: H-4-II-E rat hepatoma, scaled: DMSO 0%, 100 µM tamoxifen 100%; at 92.2 µM (top of the series)
Procedure, shortened: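 Apoptosis induction is scored as increased luminescence from caspase 3/7 substrate cleavage in rat hepatoma H-4-II-E cells exposed to compound for 16 hr. Activity is scaled between DMSO and 100 uM tamoxifen.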

[4] = Cellular Toxicity (caspase-3) Hek293 (AID 664); conditions: HEK293 caspase-3 activation, DMSO = 0%, 100 µM tamoxifen = 100%; at 92.2 µM (top of the series);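 also: cells exposed to compound for 16 h at 37 °C before readout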
Procedure, shortened: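 HEK293 cells in complete medium treated 16 h at 37 °C, then Caspase-Glo 3/7 luminescence read after 20 min at room temperature. Normalized to DMSO and 100 uM tamoxifen; AC50 from Hill fit of concentration-response.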

[5] = Cellular Toxicity (caspase-3) N2a (AID 665);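 also: compound exposure lasted 16 h at 37 °C before readout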
Procedure, shortened: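 Mouse N2a neuroblastoma cells, 1500 per well, treated 16 h at 37 °C in complete medium; caspase-3/7 activity by Caspase-Glo luminescence after 1 h. Normalized to DMSO and 10 uM staurosporine; AC50 from Hill fits.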

[6] = Cellular Toxicity (caspase-3) NIH 3T3 (AID 666);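 also: caspase signal read after 16 h compound exposure; 0% = DMSO basal and 100% = 100 µM tamoxifen stimulation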
Procedure, shortened: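 Mouse NIH 3T3 fibroblasts (1000/well) treated 16 h at 37 C; caspase-3/7 activity measured by Caspase-Glo 3/7 luminescence after 20 min. Normalized to DMSO and 100 uM tamoxifen; AC50 from Hill fits.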

[7] = Cellular Toxicity (caspase-3) Renal Proximal Tubule (AID 667); conditions: Potency: caspase-3 activation;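 also: cells exposed to compound for 16 hours at 37 °C before detection; 0% = DMSO basal and 100% = 10 µM staurosporine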
Procedure, shortened: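 Freshly isolated primary rat kidney proximal tubule cells, 1000/well, treated 16 hr at 37 °C, then Caspase-Glo 3/7 luminescence after 1 hr. Normalized to DMSO and 10 uM staurosporine; AC50 from Hill fit.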

[8] = molecular target: Cytochrome P450 3A4 (Homo sapiens) (UniProt P08684); experiment: qHTS Assay for Inhibitors and Substrates of Cytochrome P450 3A4 (AID 884); also: % is scaled to controls: 0 for no effect and ±100 for the full control effect; nearly all actives have a fitted effect of over 50% in size
Chain of Cytochrome P450 3A4 (Homo sapiens) (P08684 whole entry, looked up): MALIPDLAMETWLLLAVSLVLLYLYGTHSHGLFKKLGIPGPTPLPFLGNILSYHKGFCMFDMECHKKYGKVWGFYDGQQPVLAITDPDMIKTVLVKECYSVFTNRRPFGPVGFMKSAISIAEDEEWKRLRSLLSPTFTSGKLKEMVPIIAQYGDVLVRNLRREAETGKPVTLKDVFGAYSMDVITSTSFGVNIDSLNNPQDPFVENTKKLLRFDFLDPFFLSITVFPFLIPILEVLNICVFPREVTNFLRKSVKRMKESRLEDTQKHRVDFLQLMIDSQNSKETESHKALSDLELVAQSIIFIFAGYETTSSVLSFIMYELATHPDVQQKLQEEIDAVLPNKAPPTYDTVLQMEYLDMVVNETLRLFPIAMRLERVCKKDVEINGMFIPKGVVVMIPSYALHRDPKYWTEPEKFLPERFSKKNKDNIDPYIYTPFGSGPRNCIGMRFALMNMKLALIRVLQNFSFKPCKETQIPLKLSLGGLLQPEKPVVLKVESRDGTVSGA
Procedure, shortened: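 20 nM human CYP3A4 with 25 uM Luciferin-PPXE (at KM) in 200 mM KPO4, preincubated 10 min with compound; NADPH regeneration started a 60 min RT reaction. Luciferin detected by luminescence, normalized to 57 uM ketoconazole as full inhibition.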

[9] = Cell Viability - LYMP2-001 (AID 921);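 also: 0% = DMSO only and full inhibition = tetraoctylammonium bromide control wells; nearly all actives have a fitted effect of over 70% in size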
Procedure, shortened: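 Human lymphoblastoid LYMP2-001 cells, 2500 per well, in complete medium, treated 24 h at 37 C. Viability from cellular ATP by CellTiter-Glo luminescence; AC50 from Hill-equation fits of qHTS concentration-response.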

[10] = MultiTox-Fluor Cytotoxicity Assay - LYMP1-001 - Dead Cells (AID 946);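 also: 0% = DMSO and 100% = tetraoctylammonium bromide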
Procedure, shortened: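 In this qHTS, 15 uM tetraoctylammonium bromide defined 100% and DMSO defined basal activity. Lymphoblastoid cells (LYMP1-001, 2500 per well) received compound for 16 hr at 37 C before a fluorogenic dead-cell substrate readout at 485/520 nm.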

[11] = MultiTox-Fluor Cytotoxicity Assay - LYMP1-001 - Live Cells (AID 947);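 also: 0% = DMSO only and full inhibition = tetraoctylammonium bromide control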
[12] = Cell Viability - LYMP1-002 - Assay at 16 hr (AID 948);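 also: 0% = DMSO alone and full effect = 92 µM tetraoctylammonium bromide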
Procedure, shortened: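 LYMP1-002 human lymphoblastoid cells, 2500/well, were treated with compounds for 16 hr at 37 C in complete medium. Viability was read as intracellular ATP by CellTiter-Glo luminescence, and AC50 was derived from a Hill fit to concentration-response data.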

[13] = MultiTox-Fluor Cytotoxicity Assay - LYMP1-002 - Live Cells (AID 955); also: % is scaled to controls: 0 for no effect and ±100 for the full control effect
Procedure, shortened: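 Human lymphoblastoid LYMP1-002 cells, 2500/well, treated 16 h at 37 C in complete medium. Live-cell protease activity via GF-AFC fluorescence (Ex/Em 405/510) after 60 min reagent incubation; AC50 from Hill fits.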

[14] = MultiTox-Fluor Cytotoxicity Assay - LYMP1-003 - Dead Cells (AID 961);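 also: 0% = DMSO and 100% = tetraoctylammonium bromide; nearly all actives have a fitted effect of over 70% in size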
Procedure, shortened: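 Acute toxicity is scored as increased dead-cell protease activity in human lymphoblastoid LYMP1-003 cells after 16 h compound exposure in complete culture medium. Activity is normalized to DMSO basal and 15 uM tetraoctylammonium bromide as full response.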

[15] = MultiTox-Fluor Cytotoxicity Assay - LYMP1-003 - Live Cells (AID 962);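 also: 0% = DMSO only and full loss = 92 µM tetraoctylammonium bromide; cytotoxic hits lower the live-cell protease signal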
Procedure, shortened: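 LYMP1-003 lymphoblastoid cells, 2500/well in complete medium, treated 16 h at 37 C; live-cell protease cleavage of GF-AFC read by fluorescence (Ex/Em 405/510) after 60 min reagent; AC50 from Hill fits of concentration-response.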

[16] = Cell Viability - LYMP1-003 - Assay at 24 hr (AID 963);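 also: plate controls were DMSO only for no effect and tetraoctylammonium bromide positive control for full effect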
Procedure, shortened: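 Human lymphoblastoid LYMP1-003 cells, 2500/well, treated 24 h at 37 C in complete medium. Viability read as intracellular ATP by CellTiter-Glo luminescence after 30 min at room temperature; AC50 from Hill-equation fits of qHTS concentration-response.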

[17] = Cell Viability - LYMP1-003 - Assay at 40 hr (AID 964); also: % is scaled to controls: 0 for no effect and ±100 for the full control effect; nearly all actives have a fitted effect of over 60% in size
Procedure, shortened: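 LYMP1-003 human lymphoblastoid cells, 2500/well, preincubated 5 h at 37 C, then treated with compound for 40 h at 37 C. Intracellular ATP read by CellTiter-Glo luminescence after 30 min at room temperature; AC50 from Hill-equation fits.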

[18] = Cell Viability - LYMP2-003 (AID 965);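 also: cells exposed to compounds for 24 h before reading; 0% = DMSO only and full effect = 92 µM tetraoctylammonium bromide; nearly all actives have a fitted effect of over 50% in size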
Procedure, shortened: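 Human lymphoblastoid LYMP2-003 cells, 2500/well, exposed to compounds for 24 h at 37 C in complete medium. Viability read as intracellular ATP by CellTiter-Glo luminescence; AC50 from Hill-equation fits of qHTS concentration-response data.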

[19] = MultiTox-Fluor Cytotoxicity Assay - LYMP1-002 - Dead Cells (AID 960);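 also: 0% = DMSO and 100% = tetraoctylammonium bromide; nearly all actives have a fitted effect of over 60% in size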
Procedure, shortened: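 Human lymphoblastoid LYMP1-002 cells, 2500/well, treated 16 h at 37 C; dead-cell protease cleavage of bis-AAF-R110 read by fluorescence (485/520); normalized to DMSO and 15 uM tetraoctylammonium bromide; AC50 from Hill fit.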

CCc1ccccc1O
inactive: caspase-3 activation [1] -0.562% | outcome [2] | caspase-3 activation [3] -0.213% | caspase-3 activation [4] -1.55% | outcome [5] | outcome [6] | Potency [7] | Potency [8] | Potency [9] | outcome [10] | outcome [11] | outcome [12] | outcome [13] | Potency [14] | Potency [15] | Potency [16] | Potency [17] | Potency [18]

c1ccc2n[nH]nc2c1
inactive: caspase-3 activation [1] 0.6% | outcome [2] | caspase-3 activation [3] -0.743% | caspase-3 activation [4] 1.96% | outcome [5] | outcome [6] | Potency [7] | Potency [8] | Potency [9] | outcome [10] | outcome [11] | outcome [12] | outcome [13] | Potency [14] | Potency [15] | Potency [16] | Potency [17] | Potency [18]

CC(C)(C)OCC1CO1 (configuration not stated)
inactive: caspase-3 activation [1] 0.391% | outcome [2] | caspase-3 activation [3] 0.741% | caspase-3 activation [4] 2.04% | outcome [5] | outcome [6] | Potency [7] | Potency [8] | Potency [9] | outcome [10] | outcome [11] | outcome [13] | outcome [19] | Potency [14] | Potency [15] | Potency [16] | Potency [17] | Potency [18]

CC(=O)c1ccccc1[N+](=O)[O-]
inactive: caspase-3 activation [1] -0.0773% | outcome [2] | caspase-3 activation [3] 0.797% | caspase-3 activation [4] 1.17% | outcome [5] | outcome [6] | Potency [7] | Potency [8] | Potency [9] | outcome [10] | outcome [11] | outcome [13] | outcome [19] | Potency [14] | Potency [15] | Potency [16] | Potency [17] | Potency [18]

OC1CCCC1
inactive: caspase-3 activation [1] -0.56% | outcome [2] | caspase-3 activation [3] 0.647% | caspase-3 activation [4] -1.06% | outcome [5] | outcome [6] | Potency [7] | Potency [8] | Potency [9] | outcome [10] | outcome [11] | outcome [12] | outcome [13] | Potency [14] | Potency [15] | Potency [16] | Potency [17] | Potency [18]

CNc1ccc([N+](=O)[O-])cc1
inactive: caspase-3 activation [1] 0.0307% | outcome [2] | caspase-3 activation [3] 0.918% | caspase-3 activation [4] -2.51% | outcome [5] | outcome [6] | Potency [7] | Potency [8] | Potency [9] | outcome [10] | outcome [11] | outcome [12] | outcome [13] | Potency [14] | Potency [15] | Potency [16] | Potency [17] | Potency [18]

Cc1cccc(C)c1O
inactive: caspase-3 activation [1] -0.0557% | outcome [2] | caspase-3 activation [3] -0.375% | caspase-3 activation [4] -3.44% | outcome [5] | outcome [6] | Potency [7] | Potency [8] | Potency [9] | outcome [10] | outcome [11] | outcome [12] | outcome [13] | outcome [19] | Potency [15] | Potency [17] | Potency [18]

Nc1cccc(C(F)(F)F)c1
inactive: caspase-3 activation [1] 2.31% | outcome [2] | caspase-3 activation [3] -0.107% | caspase-3 activation [4] 2.75% | outcome [5] | outcome [6] | Potency [7] | Potency [8] | Potency [9] | outcome [10] | outcome [11] | outcome [12] | outcome [13] | outcome [19] | Potency [15] | Potency [16] | Potency [17] | Potency [18]

c1ccsc1
inactive: caspase-3 activation [1] -0.223% | outcome [2] | caspase-3 activation [3] 0.78% | caspase-3 activation [4] -0.842% | outcome [5] | outcome [6] | Potency [7] | Potency [8] | Potency [9] | outcome [10] | outcome [11] | outcome [12] | outcome [13] | outcome [19] | Potency [15] | Potency [16] | Potency [17] | Potency [18]

CCCCCCCCC/C=C/CC1CC(=O)OC1=O (configuration not stated)
inactive: caspase-3 activation [1] 0.816% | outcome [2] | caspase-3 activation [3] 1.69% | caspase-3 activation [4] 5.74% | outcome [5] | outcome [6] | Potency [7] | Potency [8] | Potency [9] | outcome [10] | outcome [11] | outcome [12] | outcome [13] | Potency [14] | Potency [15] | Potency [16] | Potency [18]

O=C1OC(=O)c2c(Cl)c(Cl)c(Cl)c(Cl)c21
inactive: caspase-3 activation [1] -0.0678% | outcome [2] | caspase-3 activation [3] -0.63% | caspase-3 activation [4] 1.4% | outcome [5] | outcome [6] | Potency [7] | Potency [8] | Potency [9] | outcome [10] | outcome [11] | outcome [12] | outcome [13] | Potency [14] | Potency [15] | Potency [16] | Potency [17] | Potency [18]

O=C(O)CNC(=O)c1ccc([N+](=O)[O-])cc1
inactive: caspase-3 activation [1] -0.679% | outcome [2] | caspase-3 activation [3] 0.8% | caspase-3 activation [4] -2.43% | outcome [5] | outcome [6] | Potency [7] | Potency [8] | Potency [9] | outcome [10] | outcome [11] | outcome [12] | outcome [19] | Potency [14] | Potency [15] | Potency [16] | Potency [17] | Potency [18]

CCCCC(CC)COCC1CO1 (configuration not stated)
inactive: caspase-3 activation [1] -0.684% | outcome [2] | caspase-3 activation [3] -0.156% | caspase-3 activation [4] -2.33% | outcome [5] | outcome [6] | Potency [7] | Potency [8] | Potency [9] | outcome [10] | outcome [11] | outcome [12] | outcome [13] | Potency [14] | Potency [15] | Potency [16] | Potency [17] | Potency [18]
